From PubChem
Cycloheximide cs: counter-screen for Shiga toxin inhibitors: cycloheximide protein synthesis inhibition. 300,000 compounds, 12% hits. cell reporter, cycloheximide protein synthesis inhibition counterscreen. max response, %; in the data active means max response mostly above about 13%, no sharp cut-off; inactive means mostly below about 14%; further: read at 38.3 µM for the half of the compounds with a filed dose
Shiga inhibitor: blocks Shiga toxin action in Vero cells | Vero cells, Shiga toxin protein synthesis inhibition reporter | inhibition, % at 38.7 µM | 290,000 compounds, 9.2% hits | AID 2315; in the data active means inhibition mostly above about 28%, no sharp cut-off; inactive means mostly below about 43%
LmPK inhibitor: LmPK (Leishmania mexicana) enzyme inhibition; Q27686; purified LmPK, Kinase-Glo ATP luminescence, 1 h; Potency, µM (highest dose often 57.5 µM), most hits filed as inhibitors; 290,000 compounds, 0.37% hits; AID 1721
Target sequence (Q27686 whole entry, looked up): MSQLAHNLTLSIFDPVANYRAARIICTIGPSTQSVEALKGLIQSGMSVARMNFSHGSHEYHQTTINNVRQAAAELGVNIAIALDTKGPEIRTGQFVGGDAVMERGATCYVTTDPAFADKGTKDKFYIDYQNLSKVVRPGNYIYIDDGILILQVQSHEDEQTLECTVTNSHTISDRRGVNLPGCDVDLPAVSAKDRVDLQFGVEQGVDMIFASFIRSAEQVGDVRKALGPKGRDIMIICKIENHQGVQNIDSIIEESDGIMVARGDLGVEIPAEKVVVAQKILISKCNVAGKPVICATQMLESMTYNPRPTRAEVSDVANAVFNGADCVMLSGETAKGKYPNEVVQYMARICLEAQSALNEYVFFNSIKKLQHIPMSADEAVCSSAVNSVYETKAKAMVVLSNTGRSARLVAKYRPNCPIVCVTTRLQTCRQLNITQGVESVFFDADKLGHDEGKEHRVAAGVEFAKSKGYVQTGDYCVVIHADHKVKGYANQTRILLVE
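Screened at intermediate enzyme activity to detect both inhibitors and activators: LmPK at 0.1 nM, with a 0.5 nM enzyme column as activation reference. PEP 0.5 mM, ADP 0.1 mM; ATP detected by luminescence after 1 h.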
NS1 inh: blocks influenza NS1 protein function; Potency, µM (highest dose often 46.1 µM); 270,000 compounds, 0.4% hits; calls by dose curve; further: actives are rising curves; nearly all actives have a fitted effect of over 50% in size
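Growth recovery, yeast-based: influenza A NS1 expressed in S. cerevisiae causes slow growth, and suppressors are detected by OD600. The parent strain without NS1 is used as positive control.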
FBPA Giardia inh: blocks Giardia fructose-bisphosphate aldolase activity | A8B2U2 | purified Giardia FBPA | Potency, µM (doses to about 59.6 µM), actives largely listed as inhibitors | 290,000 compounds, 0.71% hits; further: nearly all actives have a fitted effect of over 55% in size
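40 nM FBPA preincubated 10 min at RT with compound (up to 57.5 uM final), then substrate plus GAPDH/TPI/NAD/arsenate coupling and diaphorase/resazurin added. Fluorescence read after 20 min at RT, 525/598 nm.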
Of the large screens only hits and unclear results are named; the others gave an inactive call. A selection: hits, their analogues and other compounds. The true share with any hit is near 14%. Unless noted, the call rests on the fitted dose curve; in most records, active means well fitted curve in the direction sought with a large enough effect; inconclusive means small, poorly fitted or top-dose-only effect, or another doubt; inactive means no such curve, though single readings can be large; an effect the other way counts as inactive or inconclusive.

Cc1ccccc1C(=O)NNC(=O)c1cccc(Br)c1	none (no result: Shiga inhibitor)
CC(=O)Nc1ccc(C2=NN(Cc3nnc(-c4ccccc4)o3)C(=O)SC2)cc1	Shiga inhibitor 16, NS1 inh inconclusive
C=CCn1c(C)cc(C(=O)Cn2ncc(Cl)c(Cl)c2=O)c1C	Cycloheximide cs 41.7, Shiga inhibitor 72.8
COCCn1c(COc2ccc(OC)cc2)nc2ccccc21	Cycloheximide cs 22.5, Shiga inhibitor 48.5
COc1cc(OC)cc(C(=O)Nc2cccc3ccccc23)c1	none
Cc1csc2c(=O)sc(NC(=O)c3cccs3)nc12	none
Nc1ccc2nc(SCC(=O)N3CCOCC3)sc2c1	Cycloheximide cs 31, Shiga inhibitor 71
Cc1nc2ccccn2c1C(=O)/C=C/c1ccc(F)cc1	Cycloheximide cs 54, Shiga inhibitor 95
COc1ccc(C2CC(c3ccccc3)Oc3c(C)ccc(C)c32)cc1 (centres undefined)	none (no result: LmPK inhibitor, NS1 inh)
CC1CCN(S(=O)(=O)c2ccc3nc(N4CCN(c5ccccc5)CC4)ccc3c2)CC1	none (no result: FBPA Giardia inh)
Cc1ccccc1C(=O)N(Cc1cccs1)C1CCS(=O)(=O)C1 (centres undefined)	none
CSc1ccc(C(=S)N2CCCC2)cc1	Cycloheximide cs 16
O=C(Nc1nnc(SCCN2CCOCC2)s1)C1CC(=O)N(c2ccc(F)cc2)C1 (centres undefined)	none (no result: FBPA Giardia inh)
CO[C@]12C[C@@H](COC(=O)c3cncc(Br)c3)CN(C)[C@@H]1Cc1cn(C)c3cccc2c13	none (no result: Cycloheximide cs, Shiga inhibitor, LmPK inhibitor, NS1 inh)
O=C(NCc1ccco1)c1ccc(-c2ccccc2Cl)o1	Cycloheximide cs 43 (no result: NS1 inh)
O=C(N/N=C/c1ccccc1)c1ccc(-c2ccccc2)cc1	none (no result: Shiga inhibitor)
CCOc1ccc2nc(NC3=NCN(CC4CCCO4)CN3)nc(C)c2c1 (centres undefined)	none (no result: Cycloheximide cs, Shiga inhibitor, LmPK inhibitor, FBPA Giardia inh)
O=[N+]([O-])c1ccc(O)c(Nc2ncnc3ccc(Br)cc23)c1	none (no result: NS1 inh)
Cc1ccc(NC(=O)c2cc3c(s2)CCCC3)cc1	Cycloheximide cs 54, Shiga inhibitor 104 (no result: NS1 inh)
Clc1ccc(-c2csc(NNC3=NCCCCC3)n2)cc1	Cycloheximide cs 26, NS1 inh inconclusive, FBPA Giardia inh inconclusive
COc1cccc(C(=O)/C=C/Nc2ccc(S(=O)(=O)Nc3cc(OC)nc(OC)n3)cc2)c1	Cycloheximide cs 34, Shiga inhibitor 69
COc1ccc(CNC(=O)C/C(C)=N/NC(=O)Cc2ccc(OC)cc2)cc1	none
COc1cccc(NC(=O)C2CCC(CNS(=O)(=O)c3ccc4c(c3)CC(C)N4C(C)=O)CC2)c1 (centres undefined)	none
O=C(CCCc1ccccc1)NCc1ccccn1	none (no result: Shiga inhibitor)
COc1cccc(C(=O)COC(=O)c2ccc(NC(C)=O)cc2)c1	Cycloheximide cs 16.1
CCC(C)c1ccc(OCc2ccc(C(=O)O)o2)cc1 (centres undefined)	Cycloheximide cs 71, Shiga inhibitor 105
COc1ccc(OC)c(-c2cc(C(F)(F)F)c3c(n2)sc2c(O)cc(=O)[nH]c23)c1	none
O=C(Cc1nc2ccccc2[nH]1)c1cccc([N+](=O)[O-])c1	Cycloheximide cs 37.5, Shiga inhibitor 70.0
Nc1ccc2c(c1)Cc1cc([N+](=O)[O-])ccc1-2	Cycloheximide cs 41.7, Shiga inhibitor 66.8 (no result: NS1 inh)
COc1ccc(OC)c(NC(=O)c2cc(S(=O)(=O)N3CCCC3)cn2C)c1	none
COCC(=O)N1CCC2(CCN(Cc3ccc(C#N)cc3)CC2)CC1	none (no result: Cycloheximide cs, Shiga inhibitor, LmPK inhibitor, NS1 inh)
CN(C)c1ccc(C(=O)Nc2nc3c(s2)CCCC3)cc1	Cycloheximide cs 45, Shiga inhibitor 21
CCn1c(SCC(=O)Nc2ccc(OC)cc2)nc2nc3c(cc2c1=O)COC(C)(C)C3	none
Cc1cccc(Nc2nnc(SCC(=O)Nc3ccccc3[N+](=O)[O-])s2)c1C	Cycloheximide cs 27
O=C(NCCCN1CCOCC1)c1ccc2c(=O)n(-c3ccc(F)c(Cl)c3)c(=S)[nH]c2c1	FBPA Giardia inh inconclusive
C[C@@H]1CCC2[C@](C)(CO)[C@@H](O)CC[C@]2(C)[C@@]12CC[C@@](CO)(CC(=O)O)O2 (some centres undefined)	none
Cc1ccc(S(=O)(=O)C2(C(=O)Nc3ccc(C(C)C)cc3)CC2)cc1	Cycloheximide cs 49.7, Shiga inhibitor 82.7 (no result: NS1 inh)
CC1N(C)c2cc(NC(=O)c3ccco3)ccc2C1(C)C (centres undefined)	Cycloheximide cs 44, Shiga inhibitor 74, FBPA Giardia inh inconclusive
N#C/C(=C\c1ccc(N2CCOCC2)o1)C(=O)Nc1ccc(O)cc1	Cycloheximide cs 31, Shiga inhibitor 68
COc1ccc(NC(=O)/C(C#N)=C/c2ccc(Br)o2)cc1	Cycloheximide cs 22, Shiga inhibitor 52
COC(=O)c1ccc(COC(=O)c2[nH]c(C)c(C(C)=O)c2C)o1	none
Cc1ccc(C(=O)NCCc2nnc3ccc(SCC(=O)Nc4ccccc4F)nn23)cc1	none (no result: FBPA Giardia inh)
O=C(Nc1ccc(Cl)cc1)Nc1ccccc1CC[N+](=O)[O-]	Shiga inhibitor 40.7 (no result: NS1 inh)
Cc1cc(NC(=O)/C=C/c2ccccc2Cl)n(-c2nc3ccccc3[nH]2)n1	Cycloheximide cs 14.2
O=C(NCc1ccc(Cl)cc1)c1cnccn1	none (no result: FBPA Giardia inh)
Cc1nc2ccc(S(=O)(=O)N3CCN(S(=O)(=O)c4c(F)cccc4F)CC3)cc2s1	none (no result: LmPK inhibitor, NS1 inh, FBPA Giardia inh)
Cc1ccc(O)c(NC(=O)c2noc3c2CCc2ccccc2-3)c1	Cycloheximide cs 42.6, Shiga inhibitor 87.4 (no result: NS1 inh)
CCOC(=O)C(=NCC1CCCO1)NNc1ccccc1Cl (centres undefined)	none
Cc1ccc(-c2nnc(NC(=O)c3ccco3)s2)cc1	Cycloheximide cs 28, Shiga inhibitor 96, LmPK inhibitor inconclusive
CCCCn1cnc2c(oc3ccccc32)c1=O	Cycloheximide cs 51, Shiga inhibitor 72
CC(=O)C[C@H](O)[C@@H](NC(=O)OC(C)(C)C)C(C)C	none (no result: Cycloheximide cs, Shiga inhibitor, LmPK inhibitor, NS1 inh)
Cn1cccc1C(=O)N1CCC2(CCN(Cc3nccs3)CC2)CC1	none (no result: Cycloheximide cs, Shiga inhibitor, LmPK inhibitor, NS1 inh)
O=C(Nc1ccc2ccccc2n1)c1ccc(Cl)cc1	Cycloheximide cs 50, Shiga inhibitor 67
CN(Cc1ccccc1Cl)C(=O)c1cc2ccccc2o1	Cycloheximide cs 30.5, Shiga inhibitor 39.4
O=S1(=O)CCOC[C@H](c2ccccc2)N1Cc1ccccc1F	none
CCN(CC)c1ccc(/C=C/c2cc(-c3ccccc3)c3ccccc3n2)cc1	Cycloheximide cs 16
Cc1cc(C)n(-c2ccc(C(=O)OC(C)C)cc2)n1	Cycloheximide cs 20.4
Cc1ccc(-c2cnc(-c3ccncc3)o2)cc1	Cycloheximide cs 33, Shiga inhibitor 95
CCCC(=O)Nc1ccc(C(=O)NCCc2ccc(F)cc2)cc1	Cycloheximide cs 24
CCc1nnc(NC(=O)CSc2nnc(C(C)NC(=O)c3ccccc3)n2C)s1 (centres undefined)	none
COC(=O)c1ccc(NC(=O)Nc2ccc([N+](=O)[O-])cc2)cc1	none
CCN(CC)CCCN1C(=O)C(=O)/C(=C(/O)c2ccc3c(c2)OCCO3)C1c1ccco1 (centres undefined)	Cycloheximide cs 46
Cc1ccc(C)c(Sc2ccc(NC(=O)CCl)cc2)c1	none
O=[N+]([O-])c1ccc(O)c(NC(=S)Nc2ccccc2)c1	Cycloheximide cs 37.2
CC(=O)CCc1ccc(OCCCOc2cccc3cccnc23)cc1	Cycloheximide cs 29, Shiga inhibitor 46
CC(=O)O[C@H]1CC[C@]2(C)C(=CC[C@H]3[C@H]4C[C@H]5O[C@]6(CC[C@H](C)CN6)[C@H](C)[C@@H]5[C@]4(C)CC[C@@H]32)C1	none (no result: Cycloheximide cs, Shiga inhibitor, LmPK inhibitor, FBPA Giardia inh)
C/C(CC(=O)NCc1ccco1)=N\NC(=O)COc1ccc(Cl)cc1Cl	none
COc1ccc2c(c1)C(=O)[C@H](OC(=O)N[C@H]1CCCc3ccccc31)[C@@H](c1ccc(OC)c(Br)c1)O2	none (no result: Cycloheximide cs, Shiga inhibitor, LmPK inhibitor, NS1 inh)
CCn1nc(C)c(/C=N/NC(=O)CSc2ccccn2)c1C	Cycloheximide cs 32, Shiga inhibitor 63
CC(C)(C)c1ccc(OCc2ccc(C(=O)N/N=C/c3ccc([N+](=O)[O-])cc3)o2)cc1	Shiga inhibitor 58.1
CCOc1ccc2[nH]c3nc(SCC(=O)OC(C)C)nnc3c2c1	FBPA Giardia inh inconclusive
COc1ccccc1C(=O)Nc1ccnn1C1CCN(C/C=C/c2ccc(F)cc2)CC1	none
